# Most compounds without a hit are left out; they make up all but 3.5% or so of the library.
# MITF primary: blocks human microphthalmia-associated transcription factor; O75030; AlphaScreen MITF homodimerization, bead proximity signal; inhibition, % at 2.6 µM; 650,000 compounds, 0.91% hits; in the data active means inhibition above about 50%;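 further: 0% = vehicle wells with protein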
# Target sequence (O75030 whole entry, looked up): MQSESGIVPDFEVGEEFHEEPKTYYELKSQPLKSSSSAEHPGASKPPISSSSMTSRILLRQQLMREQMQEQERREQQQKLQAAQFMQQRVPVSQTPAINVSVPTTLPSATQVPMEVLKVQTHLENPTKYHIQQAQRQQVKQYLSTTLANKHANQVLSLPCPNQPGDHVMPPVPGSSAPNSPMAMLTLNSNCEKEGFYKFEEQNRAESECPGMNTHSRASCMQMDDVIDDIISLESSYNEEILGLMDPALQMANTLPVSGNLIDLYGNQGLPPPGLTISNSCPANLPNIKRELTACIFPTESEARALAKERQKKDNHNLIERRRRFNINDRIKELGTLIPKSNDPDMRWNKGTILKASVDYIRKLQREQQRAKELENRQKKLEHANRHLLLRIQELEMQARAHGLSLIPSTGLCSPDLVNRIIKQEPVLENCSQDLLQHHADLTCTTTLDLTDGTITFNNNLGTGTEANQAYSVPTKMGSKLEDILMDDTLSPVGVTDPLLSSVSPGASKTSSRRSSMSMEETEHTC
# FBW7 act: human FBW7 E3 ligase activation, primary screen. Q969H0. normalized activity (activation), % at 26.1 µM. AlphaScreen FBW7–phospho-cyclin E peptide binding, activator screen. 650,000 compounds, 0.13% hits; in the data active means normalized activity above about 1.9%;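 further: purified mutant Fbw7 with reduced substrate affinity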
# GPR151 ag: activators of human GPR151. PathHunter beta-arrestin GPR151 cells, luminescence. activation, % at 11.2 µM. 650,000 compounds, 1% hits. AID 1508602; in the data active means activation above about 4.9%;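 further: 0% = median of compound wells and 100% = cells with positive control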
# TEAD-YAP block: TEAD-YAP interaction inhibition; HEK-TIYL cells, TEAD-Gal4/YAP UAS-luciferase luminescence; inhibition, % at 9.12 µM; 640,000 compounds, 1.4% hits; AID 1259422; in the data active means inhibition above about 32%;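 further: 0% = median of test compound wells and 100% = reference inhibitor wells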
# * hit, by the source's call.
SMILES,MITF primary,FBW7 act,GPR151 ag,TEAD-YAP block
Cc1cccc(-n2c(-c3ccccc3)cc3c2CC(C)(C)CC3=O)c1C,1.2,-0.1,0.4,-14.3
COc1ccc(CN2CCc3c(nc(N4CCCC(C)C4)[nH]c3=O)C2)c(O)c1 (stereo not drawn),-0.5,0.1,1.2,3.4
Cc1ccc(NC(=O)/C=C/c2ccccc2)c(C)c1,-4.9,0.1,0.2,-57.8
COC(=O)c1ccccc1NC(=O)CN1C(=O)C(C)N(c2ccc(C)cc2)C1=O (stereo not drawn),3.5,-0.1,-1.5,44.7*
COc1ccccc1-c1nc(Cn2cnc3cc(C)c(C)cc32)no1,-2.8,0.7,2.6,32.7*
CNC(=O)c1ccccc1Nc1cc(Nc2ccc(N3CCN(C)CC3)cc2OC)ncc1C(F)(F)F,0.1,-0.1,-1.3,85.2*
Cc1cc(=O)n2nc(N(C)CC(=O)NCc3cccc(F)c3)sc2n1,-14.7,0.3,-1.1,-6.3
CN1CCN(c2ccc(-c3cccc(C(=O)NCc4nc5ccccc5[nH]4)n3)cc2)CC1,12.8,0.1,1.9,48.8*
COc1cc(NS(=O)(=O)c2ccc(-c3cc(C)no3)cc2)cc(OC)c1OC,13.8,1.0,1.6,60.5*
NC(=O)C1CCN(CC(=O)Nc2c3c(nc4ccccc24)CCC3)CC1,0.3,-0.1,-1.0,3.3
Cc1cc(C(=O)CN2CCN(C)CC2)c(C)n1-c1ccc(Br)cc1,88.0*,0.5,-1.2,7.8
Clc1ccc(-c2cn3ccccc3n2)cc1,-3.4,0.0,-7.9,-10.6
Cc1nc(C)n(-c2ccc(Nc3ncc(F)c(-c4cc(C#N)cc(N5CCOCC5)c4)n3)cc2)n1,-3.3,-0.1,-0.6,4.2
Cc1cc(C)cc(NC(=O)c2cc3ccccc3o2)c1,2.0,0.0,-0.6,-26.6
COc1ccc2c(c1)nc(SCc1ccccc1)n2C,12.2,2.0*,-0.6,-70.5
COc1ccccc1C(=O)N/N=C/c1cc(Br)cc(OC)c1O,16.4,0.1,-0.4,-13.9
COc1cc(Nc2nc(Nc3ccc(N4CCOCC4)cc3)c3ncn(C(C)C)c3n2)cc(OC)c1OC,16.7,-0.1,1.4,33.5*
O=C(/C=C/c1ccccc1)NCC1CCCO1 (stereo not drawn),15.8,0.4,-1.2,-15.5
COc1ccc(N(CC(=O)c2ccc(C3CCCCC3)cc2)C2=NCCCCC2)c(OC)c1,-2.3,-0.3,1.8,55.1*
CC(C)Nc1cc(N2CCC(=O)CC2)c2noc3c2c1C(=O)c1ccccc1-3,22.2,-0.4,-0.4,-16.3
COC(=O)C1=C(C(=O)c2ccccc2)C(c2ccccc2Cl)n2nnnc2N1 (stereo not drawn),-1.3,0.0,0.3,3.9
O=S(=O)(c1ccc(S(=O)(=O)N2CCC3(CC2)OCCO3)cc1)N1CCCCCC1,13.3,0.0,-0.1,1.6
COc1ccc(-c2nnc(SCC(=O)NCc3ccccc3)nc2-c2ccc(OC)c(OC)c2)cc1OC,-12.2,-0.1,-0.2,47.3*
Cc1ccc2nc(=S)nc(-c3ccccc3)n2c1,-5.7,-0.1,0.7,69.6*
Cc1cc2nc(-c3cccc(N)c3C)oc2cc1C,-4.2,0.0,-8.5,89.1*
SMILES,MITF primary,FBW7 act,GPR151 ag,TEAD-YAP block
Cc1cc(C)n(-c2ccc(Cl)c(C(=O)NCc3ccccc3)n2)n1,17.5,0.5,-0.8,-21.7
CCN1CCN(CC(=O)c2cc(C)n(-c3cccc(C(F)(F)F)c3)c2C)CC1,63.1*,-0.1,-0.9,0.0
C[C@@H](N)c1ccc(C(=O)Nc2ccncc2)cc1,-3.1,0.0,0.4,50.0*
O=C(/C=C/Nc1ccc(F)cc1F)c1ccco1,2.7,0.1,-2.1,63.8*
CCOC(=O)C(Sc1nc2c(sc(=S)n2-c2ccccc2OC)c(=O)n1-c1ccccc1)C(C)=O (stereo not drawn),3.1,-0.1,-0.1,-5.2
CCn1c(=N)c(C(=O)NCCOC)cc2c(=O)n3cccc(C)c3nc21,8.2,0.0,-1.0,13.8
COC(=O)c1ccc(C2C3(C#N)C(N)=NC(OC)(OC)C23C#N)cc1 (stereo not drawn),13.5,0.1,-1.1,4.2
Cc1ccc(S(=O)(=O)Nc2ccccc2C(=O)Nc2nc(-c3ccccc3)cs2)cc1,-6.3,0.0,1.2,33.8*
CCCC(=O)NC(c1ccc(OC)cc1)c1c(O)ccc2ccccc12 (stereo not drawn),-14.6,-0.2,0.1,44.5*
Oc1ccccc1NC(c1cccnc1)c1ccc2cccnc2c1O (stereo not drawn),97.8*,-0.3,-1.4,6.6
CC(C)c1nc2ccccc2n1C(C)C(=O)O (stereo not drawn),9.1,0.9,-1.1,5.1

# High-throughput results deposited in PubChem BioAssay by The Scripps Research Institute Molecular Screening Center.
